# Laboratory results as given in ChEMBL document CHEMBL3988442, “University of Dundee, Small-Polar-MMV Screening Library” (2021).
# Target: T1, Methionyl-tRNA synthetase, putative (Leishmania donovani (strain BPK282A1)) (UniProt E9BF75)
# T1 sequence (whole entry): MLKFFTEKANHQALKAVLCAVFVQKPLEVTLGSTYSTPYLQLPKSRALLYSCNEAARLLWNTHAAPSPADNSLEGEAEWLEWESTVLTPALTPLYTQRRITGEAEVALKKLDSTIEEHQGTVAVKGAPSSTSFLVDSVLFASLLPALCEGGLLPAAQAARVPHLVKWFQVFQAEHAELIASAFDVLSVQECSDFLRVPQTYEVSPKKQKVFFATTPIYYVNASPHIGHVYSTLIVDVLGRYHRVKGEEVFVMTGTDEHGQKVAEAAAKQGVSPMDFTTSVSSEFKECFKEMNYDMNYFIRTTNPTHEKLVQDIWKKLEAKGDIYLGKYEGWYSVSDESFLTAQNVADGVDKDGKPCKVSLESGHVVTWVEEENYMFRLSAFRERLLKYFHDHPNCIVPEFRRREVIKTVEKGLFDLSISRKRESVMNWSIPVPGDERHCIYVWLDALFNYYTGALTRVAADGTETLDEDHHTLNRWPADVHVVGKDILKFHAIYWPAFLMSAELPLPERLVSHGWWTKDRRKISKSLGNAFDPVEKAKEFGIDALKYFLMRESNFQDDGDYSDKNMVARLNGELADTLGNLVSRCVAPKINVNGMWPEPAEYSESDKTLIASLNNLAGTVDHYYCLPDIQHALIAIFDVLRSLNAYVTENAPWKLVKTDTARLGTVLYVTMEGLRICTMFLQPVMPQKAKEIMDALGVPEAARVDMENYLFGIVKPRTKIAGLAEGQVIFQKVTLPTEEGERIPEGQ
# Assay: Leishmania donovani Methionine tRNA synthetase (LdMetRS):v7. Dose response assay
# Type: functional
# Parameters: conc 80 nM, time 150 minutes
compound,measurement,setting,value
OCc1ccncc1NCc1cnc(-c2ccccn2)s1,PXC50,MAX_EFFECT 2.34741784,< 4
same,PXC50,MAX_EFFECT 7.222222222,< 4
Cn1cc(CN2CCC(F)(F)C3(CCN(c4cccnc4)C3)C2)cn1 (stereo not given),PXC50,MAX_EFFECT 3.888888889,< 4
same,PXC50,MAX_EFFECT 8.450704225,< 4
Cc1sc2nc(CN3CCOCC3)nc(NC(C)(C)CCO)c2c1C,PXC50,MAX_EFFECT 4.371584699,< 4
same,PXC50,MAX_EFFECT 8.021390374,< 4
O=C(NCC1CCCCC1)c1cc(=O)c2ccc(F)c(O)c2o1,PXC50,MAX_EFFECT 5.182341651,< 4
same,PXC50,MAX_EFFECT -0.4784689,< 4
Cc1nc(N(C)CC(=O)N(C)C)c2c(-c3ccccc3)csc2n1,PXC50,MAX_EFFECT 5.289672544,< 4
same,PXC50,MAX_EFFECT 6.361323155,< 4
Cc1nc(NCCCO)c2c(-c3cccs3)csc2n1,PXC50,MAX_EFFECT 5.852417303,< 4
same,PXC50,MAX_EFFECT 7.808564232,< 4
COc1ccc(NC[C@@H](N)CC(C)C)c(Oc2ccc(Cl)cc2)n1,PXC50,MAX_EFFECT 6.560636183,< 4
same,PXC50,MAX_EFFECT 6.651376147,< 4
CC(C)C[C@H](N)COc1ccc(Cl)cc1-c1ccno1,PXC50,MAX_EFFECT 6.832298137,< 4
same,PXC50,MAX_EFFECT 8.742004264,< 4
Cc1nc(NCCS(N)(=O)=O)c2c(-c3ccccc3)csc2n1,PXC50,MAX_EFFECT 6.870229008,< 4
same,PXC50,MAX_EFFECT 12.34256927,< 4
O=C(O)C1CCCN1c1nc(-c2ccc(Cl)cc2)cc(C(F)(F)F)n1 (stereo not given),PXC50,MAX_EFFECT 7.310704961,< 4
same,PXC50,MAX_EFFECT 9.138381201,< 4
CCc1nc(N2CCN(CC)CC2)c2cc(CC)sc2n1,PXC50,MAX_EFFECT 7.407407407,< 4
same,PXC50,MAX_EFFECT 9.066666667,< 4
CC(C)C[C@H](N)CNc1cccnc1Oc1ccc(Cl)cc1,PXC50,MAX_EFFECT 7.660455487,< 4
same,PXC50,MAX_EFFECT 9.168443497,< 4
CC(C)C[C@H](N)COc1ccccc1-c1ccn(C)n1,PXC50,MAX_EFFECT 7.660455487,< 4
same,PXC50,MAX_EFFECT 10.87420043,< 4
CC(C)C[C@H]1COc2ccccc2C(c2ccccc2)=N1,PXC50,MAX_EFFECT 7.8891258,< 4
same,PXC50,MAX_EFFECT 10.97308489,< 4
NS(=O)(=O)c1ccc(Cl)cc1Cl,PXC50,MAX_EFFECT 7.991360691,< 3
same,PXC50,MAX_EFFECT 11.97718631,< 3
Cc1sc2nc(CN3CCOCC3)nc(NC3CC3)c2c1C,PXC50,MAX_EFFECT 8.673469388,< 4
same,PXC50,MAX_EFFECT 8.838383838,< 4
Cc1sc2nc(CCN)nc(N(CCN(C)C)CC3CCCO3)c2c1C (stereo not given),PXC50,MAX_EFFECT 8.838383838,< 4
same,PXC50,MAX_EFFECT 10.20408163,< 4
Clc1cc(Cl)c2c(c1)NCCC2,PXC50,MAX_EFFECT 10.1511879,< 3
same,PXC50,MAX_EFFECT 15.01901141,< 3
CN(c1ncnc2sccc12)C1CCCN(c2cccnn2)C1 (stereo not given),PXC50,MAX_EFFECT 11.26760563,< 4
same,PXC50,MAX_EFFECT 18.33333333,< 4
COCCNc1nc(CN2CCCC2)nc2sc3c(c12)CCCC3,PXC50,MAX_EFFECT 13.54166667,< 4
same,PXC50,MAX_EFFECT 14.03508772,< 4
Cc1sc2nc(CCN)nc(N3CCC(N4CCCC4)CC3)c2c1C,PXC50,MAX_EFFECT 14.62140992,< 4
same,PXC50,MAX_EFFECT 16.44908616,< 4
Cc1nc(N2CCN(c3ncccn3)CC2)c2c3c(sc2n1)CCC3,PXC50,MAX_EFFECT 14.75409836,< 4
same,PXC50,MAX_EFFECT 18.71657754,< 4
Cc1sc2nc(CCN)nc(N(C)CCCC3CCCO3)c2c1C (stereo not given),PXC50,MAX_EFFECT 15.90909091,< 4
same,PXC50,MAX_EFFECT 18.36734694,< 4
Cn1ncc2c(OCCO)nc(Nc3ccc(F)c(F)c3)nc21,PXC50,MAX_EFFECT 18.30188679,< 4
same,PXC50,MAX_EFFECT 21.91780822,< 4
O=C(c1ccc2ccc(N3CCN(CC4CC4)CC3)n2c1)N1CCCO1,PXC50,MAX_EFFECT 19.44444444,< 4
same,PXC50,MAX_EFFECT 22.0657277,< 4
CCOC(=O)c1sc2nc(C)nc(NC3CCN(C4CC4)CC3)c2c1C,PXC50,MAX_EFFECT 19.59798995,< 4
same,PXC50,MAX_EFFECT 24.32432432,< 4
CC[C@H](C)[C@H](Nc1nc(C)nc2sc3c(c12)CCCC3)C(=O)O,PXC50,MAX_EFFECT 21.80851064,< 4
same,PXC50,MAX_EFFECT 23.31606218,< 4
C[C@@H](Oc1cc(-n2cnc3cc(N)ccc32)sc1C(N)=O)c1ccccc1Cl,PXC50,MAX_EFFECT 24.18604651,< 4
same,PXC50,MAX_EFFECT 25.87412587,< 4
COCCNC(=O)c1ccc2ccc(N(C)CC3CC3)n2c1,PXC50,MAX_EFFECT 29.93197279,< 4
same,PXC50,MAX_EFFECT 41.12149533,< 4
Cc1cc2c(N3CCCCC3)nc(-c3cccnc3)nc2s1,PXC50,MAX_EFFECT 30.15075377,< 4
same,PXC50,MAX_EFFECT 37.1007371,< 4
